Reference: PubChem BioAssay (NCATS)
Results filed as inconclusive are left out. Where a call stands in place of a potency, no number is given. Calls of active or inactive are those of the source. Unless noted, the call rests on the fitted dose curve; in most records, active means well fitted inhibition curve with a large enough effect; inconclusive means small, poorly fitted or top-dose-only effect; inactive means flat fitted curve, though single readings scatter.

What was measured:
AS120 = assay: qHTS profiling for inhibitors of Plasmodium falciparum proliferation (AID 504749); further: nearly all actives have a fitted effect of over 60% in size; further: potency means the concentration at half of the fitted maximal effect; settings: P. falciparum in erythrocytes, SYBR Green DNA, 72 h; series mostly up to 28.7 µM
Procedure, shortened: (§1)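 P. falciparum-infected erythrocytes (0.3% parasitemia, 2.5% hematocrit final) were exposed to compounds for 72 h at 37 C in 5% CO2, then lysed with SYBR Green buffer overnight at room temperature; parasite DNA fluorescence was normalized to artemisinin and DMSO controls.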

CP191 = assay: as above; settings: P. falciparum in erythrocytes, SYBR Green DNA, 72 h; series mostly up to 28.7 µM
Procedure, shortened: as §1

CP194 = assay: as above; settings: P. falciparum in erythrocytes, SYBR Green DNA, 72 h; series mostly up to 28.7 µM
Procedure, shortened: as §1

CP217 = assay: as above; settings: P. falciparum in erythrocytes, SYBR Green DNA, 72 h; series mostly up to 28.7 µM
Procedure, shortened: as §1

CP252 = assay: as above; settings: P. falciparum in erythrocytes, SYBR Green DNA, 72 h; series mostly up to 12.8 µM
Procedure, shortened: as §1

CP256 = assay: as above; settings: P. falciparum in erythrocytes, SYBR Green DNA, 72 h; series mostly up to 28.7 µM
Procedure, shortened: as §1

CP266 = assay: as above; settings: P. falciparum in erythrocytes, SYBR Green DNA, 72 h; series mostly up to 12.8 µM
Procedure, shortened: as §1

CP286 = assay: as above; settings: P. falciparum in erythrocytes, SYBR Green DNA, 72 h; series mostly up to 28.7 µM
Procedure, shortened: as §1

CP297 = assay: as above; settings: P. falciparum in erythrocytes, SYBR Green DNA, 72 h; series mostly up to 28.7 µM
Procedure, shortened: as §1

CP315 = assay: as above; settings: P. falciparum in erythrocytes, SYBR Green DNA, 72 h; series mostly up to 28.7 µM
Procedure, shortened: as §1

CP325 = assay: as above; settings: P. falciparum in erythrocytes, SYBR Green DNA, 72 h; series mostly up to 28.7 µM
Procedure, shortened: as §1

Dd2 = assay: as above; settings: P. falciparum in erythrocytes, SYBR Green DNA, 72 h; series mostly up to 28.7 µM
Procedure, shortened: as §1

GB4 = assay: as above; settings: P. falciparum in erythrocytes, SYBR Green DNA, 72 h; series mostly up to 28.7 µM
Procedure, shortened: as §1

HB3 = assay: as above; settings: P. falciparum in erythrocytes, SYBR Green DNA, 72 h; series mostly up to 28.7 µM
Procedure, shortened: as §1

N140 = assay: as above; settings: P. falciparum in erythrocytes, SYBR Green DNA, 72 h; series mostly up to 28.7 µM
Procedure, shortened: as §1

PAD = assay: as above; settings: P. falciparum in erythrocytes, SYBR Green DNA, 72 h; series mostly up to 28.7 µM
Procedure, shortened: as §1

PC15 = assay: as above; settings: P. falciparum in erythrocytes, SYBR Green DNA, 72 h; series mostly up to 28.7 µM
Procedure, shortened: as §1

SC27B = assay: as above; settings: P. falciparum in erythrocytes, SYBR Green DNA, 72 h; series mostly up to 28.7 µM
Procedure, shortened: as §1

TAB113 = assay: as above; settings: P. falciparum in erythrocytes, SYBR Green DNA, 72 h; series mostly up to 28.7 µM
Procedure, shortened: as §1

[1] = S16 Schwann cell PMP22 intronic element beta-lactamase assay (AID 624044; calls by dose curve; further: nearly all actives have a fitted effect of over 15% in size); settings: S16 rat Schwann cells, PMP22 element beta-lactamase FRET, 24 h; ratio activity, negative = inhibition: at 38.3 µM (top of the series) unless noted
Procedure, shortened: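 Rat S16 Schwann cells with beta-Lac driven by a PMP22 intronic element, compound-treated 24 h at 37 °C. LiveBLAzer FRET B/G read: 460 nm normalized to potassium clavulanate vs DMSO; 535 nm FRET as viability; concentration-effect curves classified.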

Structure (SMILES)	Potency (AS120)	Potency (CP191)	Potency (CP194)	Potency (CP217)	Potency (CP252)	Potency (CP256)	Potency (CP266)	Potency (CP286)	Potency (CP297)	Potency (CP315)	Potency (CP325)	Potency (Dd2)	Potency (GB4)	Potency (HB3)	Potency (N140)	Potency (PAD)	Potency (PC15)	Potency (SC27B)	Potency (TAB113)	Potency [1]
CC[C@@]1(c2ccc(N)cc2)CCC(=O)NC1=O	inactive	inactive	inactive	inactive	inactive	inactive	inactive	inactive	inactive	inactive	inactive	inactive	inactive	inactive	inactive	inactive	inactive	inactive	inactive	
COc1ccc2c(c1OC)CN1CCc3cc4c(cc3[C@H]1C2)OCO4						3.16 µM (active)			1.81 µM (active)	3.61 µM (active)			2.03 µM (active)			3.16 µM (active)			3.16 µM (active)	inactive
C[N+]1(C)[C@@H]2CC[C@H]1CC(OC(=O)[C@@H](CO)c1ccccc1)C2 (stereo partly specified)	inactive	inactive	inactive	inactive	inactive		inactive	inactive	inactive		inactive	inactive	inactive	inactive	inactive	inactive	inactive	inactive	inactive	inactive
CC1=C2[C@@H]3OC(=O)[C@@H](C)[C@@H]3CC[C@]2(C)C=CC1=O			inactive				inactive	inactive	inactive	inactive	inactive	inactive	inactive	inactive			inactive			inactive
C[C@H](NC(C)(C)C)C(=O)c1cccc(Cl)c1	inactive	inactive	inactive	inactive	inactive	inactive	inactive	inactive	inactive	inactive	inactive		inactive	inactive	inactive	inactive	inactive	inactive	inactive	inactive
C[C@@]12CCC(=O)C=C1C=C[C@H]1[C@H]3CC[C@](O)(CCC(=O)O)[C@]3(C)CC[C@@H]12	inactive	inactive	inactive	inactive	inactive	inactive	inactive	inactive	inactive	inactive	inactive	inactive			inactive	inactive	inactive	inactive		inactive
CNC[C@H](O)c1ccc(O)cc1	inactive	inactive	inactive	inactive	inactive	inactive	inactive	inactive	inactive	inactive	inactive	inactive	inactive	inactive	inactive	inactive	inactive	inactive	inactive	inactive
CC(=O)OCC(=O)[C@@H]1CC[C@H]2[C@H]3CC[C@H]4C[C@@H](O)CC[C@]4(C)[C@@H]3C(=O)C[C@@]12C	inactive	inactive	inactive	inactive	inactive	inactive	inactive	inactive	inactive	inactive	inactive	inactive	inactive	inactive	inactive	inactive	inactive	inactive	inactive	inactive
C#CCN(C)[C@@H](C)Cc1ccccc1	inactive	inactive	inactive	inactive	inactive	inactive	inactive	inactive	inactive	inactive	inactive	inactive	inactive	inactive	inactive	inactive	inactive	inactive	inactive	inactive
CN(C)C(=O)Oc1cc(OC(=O)N(C)C)cc([C@@H](O)CNC(C)(C)C)c1	inactive	inactive	inactive	inactive	inactive	inactive	inactive	inactive	inactive	inactive	inactive	inactive	inactive	inactive	inactive	inactive	inactive	inactive	inactive	inactive
C[N+]1([O-])[C@@H]2CC[C@H]1CC(OC(=O)[C@@H](CO)c1ccccc1)C2 (stereo partly specified)	inactive	inactive	inactive	inactive	inactive	inactive	inactive	inactive	inactive	inactive	inactive	inactive	inactive	inactive	inactive	inactive	inactive	inactive	inactive	inactive
